Reference: PubChem BioAssay (NCATS)
Inconclusive results are not listed. Where a call stands in place of a potency, no number is given. Activity calls are given as the source filed them. Unless noted, calls follow the shape of the dose curve; as a rule, active = well fitted curve in the direction sought with a large enough effect in the repeat runs; inconclusive = weak or mixed curves; inactive = no such curve, though single readings can be large; an effect the other way counts as inactive or inconclusive.

Biological target: Cytochrome P450 2D6 (Homo sapiens) (UniProt P10635)
Sequence (P10635 whole entry, looked up): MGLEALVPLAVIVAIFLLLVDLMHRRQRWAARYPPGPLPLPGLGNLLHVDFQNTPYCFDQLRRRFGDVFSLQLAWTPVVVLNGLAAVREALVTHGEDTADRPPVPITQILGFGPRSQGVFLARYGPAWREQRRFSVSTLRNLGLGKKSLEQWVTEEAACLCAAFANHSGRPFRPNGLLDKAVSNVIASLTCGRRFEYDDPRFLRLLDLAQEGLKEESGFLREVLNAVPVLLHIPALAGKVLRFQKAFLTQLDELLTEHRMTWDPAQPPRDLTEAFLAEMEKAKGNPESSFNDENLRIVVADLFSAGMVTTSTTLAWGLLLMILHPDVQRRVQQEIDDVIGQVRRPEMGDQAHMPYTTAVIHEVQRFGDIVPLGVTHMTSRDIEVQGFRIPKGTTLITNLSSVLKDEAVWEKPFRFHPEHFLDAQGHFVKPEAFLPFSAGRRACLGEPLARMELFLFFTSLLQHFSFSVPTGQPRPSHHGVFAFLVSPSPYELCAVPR
Test: Cytochrome P450 family 2 subfamily D member 6 (CYP2D6) small molecule antagonists: luciferase biochemical (cell-free) qHTS assay (AID 1645840); also: nearly all actives have a fitted effect of over 55% in size; also: potency is read from the fitted curve at half-maximal effect
Conditions: P450-Glo CYP2D6 enzyme, luciferin luminescence, 1 h; series mostly up to 57.4 µM
Method in brief: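 P450-Glo luminescent screen: recombinant CYP2D6 enzyme–proluciferin substrate mix preincubated with compound 10 min at room temperature, then NADPH regeneration added for 1 h at room temperature. Detection reagent added for 20 min; luciferin light read as relative luminescence units.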

**Q.** Which Potency does the source give for `CN(C)CCc1c[nH]c2ccc(O)cc12` here?
**A.** 31 µM (active)

**Q.** Which Potency does the source give for `O=C(CCCCl)c1ccc(F)cc1` here?
**A.** inactive

**Q.** For `CN1CCC(N(Cc2ccccc2)c2ccccc2)CC1`, which Potency is on record?
**A.** 0.11 µM (active)

**Q.** For `CCOC(=O)C(c1c(O)c2ccccc2oc1=O)c1c(O)c2ccccc2oc1=O`, which Potency is on record?
**A.** inactive

**Q.** For `ClC1=C(Cl)C2(Cl)C(CBr)CC1(Cl)C2(Cl)Cl` (stereo unspecified), which Potency is on record?
**A.** inactive

**Q.** With `Sc1ccccc1Cl` as the molecule, how does the Potency read?
**A.** inactive

Biological target: Cytochrome P450 2C9 (Homo sapiens) (UniProt P11712)
Sequence (P11712 whole entry, looked up): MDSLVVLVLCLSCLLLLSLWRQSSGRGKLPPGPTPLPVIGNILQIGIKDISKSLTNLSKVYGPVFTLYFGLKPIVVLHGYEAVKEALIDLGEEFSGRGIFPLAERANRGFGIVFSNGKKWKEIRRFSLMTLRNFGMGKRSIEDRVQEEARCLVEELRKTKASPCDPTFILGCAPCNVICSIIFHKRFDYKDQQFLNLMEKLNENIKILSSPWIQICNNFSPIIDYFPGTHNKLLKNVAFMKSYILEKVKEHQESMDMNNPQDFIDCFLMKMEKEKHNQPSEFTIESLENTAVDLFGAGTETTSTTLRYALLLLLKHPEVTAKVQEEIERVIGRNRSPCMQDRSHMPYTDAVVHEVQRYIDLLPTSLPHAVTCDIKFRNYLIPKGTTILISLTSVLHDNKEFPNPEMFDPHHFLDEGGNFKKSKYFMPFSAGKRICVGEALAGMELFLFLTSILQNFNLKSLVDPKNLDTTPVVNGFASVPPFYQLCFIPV
Test: Cytochrome P450 family 2 subfamily C member 9 (CYP2C9) small molecule antagonists: luciferase biochemical (cell-free) qHTS assay (AID 1645842); also: nearly all actives have a fitted effect of over 55% in size; also: potency is read from the fitted curve at half-maximal effect
Conditions: P450-Glo CYP2C9 enzyme assay, luciferin luminescence; series mostly up to 57.4 µM
Method in brief: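 Luminescence, after 20 min with luciferin detection reagent, reflected CYP2C9 turnover during a 1 h NADPH-driven reaction at 37C. Enzyme-substrate mix contained 0.4% bovine serum albumin and was preincubated with compound 10 min at room temperature.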

**Q.** For `ClCc1cccc(Cl)c1`, which Potency is on record?
**A.** inactive

**Q.** Which Potency does the source give for `CN1C[C@@H](NS(=O)(=O)N(C)C)C[C@@H]2c3cccc4c3c(cn4C)C[C@H]21` here?
**A.** inactive

**Q.** With `C#C[C@]1(O)CC[C@H]2[C@@H]3CCC4=CC(=O)CCC4=C3C=C[C@@]21CC` as the molecule, how does the Potency read?
**A.** inactive

**Q.** Which Potency does the source give for `CNC(=O)Oc1cccc2ccccc12` here?
**A.** inactive

**Q.** Which Potency does the source give for `CCCOC(=O)Cc1ccc(OCC(=O)N(CC)CC)c(OC)c1` here?
**A.** inactive

**Q.** For `CN(C)CCc1c[nH]c2cccc(O)c12`, which Potency is on record?
**A.** inactive

**Q.** For `NC1(c2ccccc2)CCCCC1`, which Potency is on record?
**A.** inactive

**Q.** With `CC(C)=CCN1CC[C@@]2(C)c3cc(O)ccc3C[C@@H]1[C@@H]2C` as the molecule, how does the Potency read?
**A.** inactive

**Q.** Which Potency does the source give for `Oc1c(Br)cc(Br)cc1Br` here?
**A.** inactive

**Q.** For `COc1cc(C[C@@H](C)N)c(OC)cc1Br`, which Potency is on record?
**A.** inactive

**Q.** For `C[C@@H]1CN(C2CCC(C#N)(c3ccc(F)cc3)CC2)CC[C@]1(C(=O)O)c1ccccc1` (stereo partly specified), which Potency is on record?
**A.** inactive

**Q.** For `CCCC[N+]1(C)[C@@H]2CC(OC(=O)[C@H](CO)c3ccccc3)C[C@H]1[C@@H]1O[C@@H]12` (stereo partly specified), which Potency is on record?
**A.** inactive

**Q.** Which Potency does the source give for `CC1N=C(N)OC1c1ccccc1` (stereo unspecified) here?
**A.** inactive

**Q.** For `CN(C)C(=O)Oc1cc(OC(=O)N(C)C)cc(C(O)CNC(C)(C)C)c1` (stereo unspecified), which Potency is on record?
**A.** inactive

**Q.** With `CCOC(C(=O)OCCN(C)C)(c1ccccc1)c1ccccc1` as the molecule, how does the Potency read?
**A.** 3.09 µM (active)

**Q.** Which Potency does the source give for `O=C(NC(=O)c1c(F)cccc1F)Nc1cc(Cl)c(OC(F)(F)C(F)C(F)(F)F)cc1Cl` (stereo unspecified) here?
**A.** 19.5 µM (active)

**Q.** For `C[N+]1(CCC(C(N)=O)(c2ccccc2)c2ccccc2)CCCCC1`, which Potency is on record?
**A.** inactive

**Q.** With `c1cc2c(c(N3CCNCC3)c1)OCCO2` as the molecule, how does the Potency read?
**A.** inactive

**Q.** With `CCCCC1C(=O)NC(=O)N(C2CCCCC2)C1=O` (stereo unspecified) as the molecule, how does the Potency read?
**A.** 26.8 µM (active)

**Q.** For `CN1CCc2cc(Cl)c(O)cc2[C@H]2c3ccccc3CC[C@@H]21`, which Potency is on record?
**A.** inactive

**Q.** Which Potency does the source give for `N#Cc1nn(-c2c(Cl)cc(C(F)(F)F)cc2Cl)c(N)c1S(=O)C(F)(F)F` (stereo unspecified) here?
**A.** 3.89 µM (active)

**Q.** With `O=C(N[C@H]1N=C(c2ccccc2F)c2cccc3c2N(CC3)C1=O)c1cc2ccccc2[nH]1` as the molecule, how does the Potency read?
**A.** 6.92 µM (active)

**Q.** Which Potency does the source give for `CCOP(=S)(OCC)O/N=C(\C#N)c1ccccc1` here?
**A.** 2.19 µM (active)

**Q.** With `CCN(CC)C(C)C(=O)c1ccccc1` (stereo unspecified) as the molecule, how does the Potency read?
**A.** inactive

**Q.** Which Potency does the source give for `C[C@]12CC[C@H]3[C@@H](CCC4=CC(=O)CC[C@@H]43)[C@@H]1CC[C@@H]2O` here?
**A.** inactive

**Q.** Which Potency does the source give for `CCN(Cc1ccc(Cl)nc1)/C(=C/[N+](=O)[O-])NC` here?
**A.** inactive

**Q.** For `CCc1ccc(C2CCNCC2)cc1`, which Potency is on record?
**A.** inactive

**Q.** Which Potency does the source give for `COc1ccc2[nH]cc(CCN(C(C)C)C(C)C)c2c1` here?
**A.** inactive

**Q.** Which Potency does the source give for `CC[C@H]1C[C@@H]2C[C@H]3c4[nH]c5ccc(OC)cc5c4CCN(C2)[C@@H]13` here?
**A.** inactive

**Q.** For `C[C@]12CC[C@H]3[C@@H](CC=C4C[C@@H](O)CC[C@@]43C)[C@@H]1CC[C@@H]2O`, which Potency is on record?
**A.** inactive

**Q.** For `CCC(=O)OC1(c2ccccc2)CCN(C)CC1`, which Potency is on record?
**A.** inactive

**Q.** For `Cc1cccc(Cc2cnc[nH]2)c1C`, which Potency is on record?
**A.** 0.123 µM (active)

**Q.** Which Potency does the source give for `CN(C)CCc1c[nH]c2ccc(O)cc12` here?
**A.** inactive

**Q.** For `O=C(CCCCl)c1ccc(F)cc1`, which Potency is on record?
**A.** inactive

**Q.** Which Potency does the source give for `CN1CCC(N(Cc2ccccc2)c2ccccc2)CC1` here?
**A.** inactive

**Q.** Which Potency does the source give for `CCOC(=O)C(c1c(O)c2ccccc2oc1=O)c1c(O)c2ccccc2oc1=O` here?
**A.** 3.09 µM (active)

**Q.** With `ClC1=C(Cl)C2(Cl)C(CBr)CC1(Cl)C2(Cl)Cl` (stereo unspecified) as the molecule, how does the Potency read?
**A.** inactive

**Q.** With `Sc1ccccc1Cl` as the molecule, how does the Potency read?
**A.** inactive

System: not listed separately
Test: Cytotoxicity counterscreen for inhibitors of SARS-CoV-2 cell entry (AID 1645845; calls by dose curve; also: nearly all actives have a fitted effect of over 50% in size)
Conditions: cell viability (SARS-CoV-2 entry assay cells); series mostly up to 57.1 µM
Method in brief: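 Expi293F/hACE2 cells seeded overnight; cpd pin-transferred in DMSO, 1 h preincubation, + media, 48 h 37 C 5% CO2; ATPLite 1step luminescence; normalized to cells and no cells.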

**Q.** Which Potency does the source give for `C#C[C@]1(O)CC[C@H]2[C@@H]3CCC4=CC(=O)CCC4=C3C=C[C@@]21CC` here?
**A.** inactive

**Q.** Which Potency does the source give for `CNC(=O)Oc1cccc2ccccc12` here?
**A.** inactive

**Q.** With `C[C@@H]1CN(C2CCC(C#N)(c3ccc(F)cc3)CC2)CC[C@]1(C(=O)O)c1ccccc1` (stereo partly specified) as the molecule, how does the Potency read?
**A.** inactive

**Q.** With `CCCC[N+]1(C)[C@@H]2CC(OC(=O)[C@H](CO)c3ccccc3)C[C@H]1[C@@H]1O[C@@H]12` (stereo partly specified) as the molecule, how does the Potency read?
**A.** inactive

**Q.** Which Potency does the source give for `CN(C)C(=O)Oc1cc(OC(=O)N(C)C)cc(C(O)CNC(C)(C)C)c1` (stereo unspecified) here?
**A.** inactive

**Q.** With `O=C(NC(=O)c1c(F)cccc1F)Nc1cc(Cl)c(OC(F)(F)C(F)C(F)(F)F)cc1Cl` (stereo unspecified) as the molecule, how does the Potency read?
**A.** inactive

**Q.** Which Potency does the source give for `CCCCC1C(=O)NC(=O)N(C2CCCCC2)C1=O` (stereo unspecified) here?
**A.** inactive

**Q.** Which Potency does the source give for `N#Cc1nn(-c2c(Cl)cc(C(F)(F)F)cc2Cl)c(N)c1S(=O)C(F)(F)F` (stereo unspecified) here?
**A.** inactive

**Q.** For `O=C(N[C@H]1N=C(c2ccccc2F)c2cccc3c2N(CC3)C1=O)c1cc2ccccc2[nH]1`, which Potency is on record?
**A.** inactive

**Q.** With `Cc1cccc(Cc2cnc[nH]2)c1C` as the molecule, how does the Potency read?
**A.** inactive

System: not listed separately
Test: Primary qHTS to identify inhibitors of SARS-CoV-2 cell entry (AID 1645846; calls by dose curve; also: nearly all actives have a fitted effect of over 45% in size)
Conditions: SARS-CoV-2 pseudovirus cell entry assay, luminescence; activity change, negative = inhibition: at 57.1 µM (top of the series) unless noted; series mostly up to 57.1 µM
Method in brief: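 HEK293 cells stably expressing human ACE2, pre-treated 1 h with compound, then infected with MLV particles pseudotyped with Wuhan-Hu-1 spike (C-terminal 19-aa truncation). Luciferase luminescence after 48 h at 37 °C, normalised to spike PP and bald PP.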

**Q.** For `CNC(=O)Oc1cccc2ccccc12`, which Potency is on record?
**A.** inactive

**Q.** With `C[C@@H]1CN(C2CCC(C#N)(c3ccc(F)cc3)CC2)CC[C@]1(C(=O)O)c1ccccc1` (stereo partly specified) as the molecule, how does the activity change, negative = inhibition read?
**A.** -31.8%

**Q.** With `CCCC[N+]1(C)[C@@H]2CC(OC(=O)[C@H](CO)c3ccccc3)C[C@H]1[C@@H]1O[C@@H]12` (stereo partly specified) as the molecule, how does the activity change, negative = inhibition read?
**A.** -15.6%

**Q.** For `CN(C)C(=O)Oc1cc(OC(=O)N(C)C)cc(C(O)CNC(C)(C)C)c1` (stereo unspecified), which Potency is on record?
**A.** inactive

**Q.** With `CCCCC1C(=O)NC(=O)N(C2CCCCC2)C1=O` (stereo unspecified) as the molecule, how does the Potency read?
**A.** inactive

**Q.** For `O=C(N[C@H]1N=C(c2ccccc2F)c2cccc3c2N(CC3)C1=O)c1cc2ccccc2[nH]1`, which activity change, negative = inhibition is on record?
**A.** -28.2%

**Q.** Which activity change, negative = inhibition does the source give for `Cc1cccc(Cc2cnc[nH]2)c1C` here?
**A.** -1.14%
